# The supplement of paper PMC12819154, “High-throughput peptide-centric local stability assay extends protein–ligand identification to membrane proteins, tissues and bacteria” (Nature Structural & Molecular Biology, 2025)
# Compound: CN[C@@H]1C[C@H]2O[C@@](C)([C@@H]1OC)n1c3ccccc3c3c4c(c5c6ccccc6n2c5c31)C(=O)NC4 [staurosporine]
# Test: log2 fold change of tryptic peptide abundance, ligand vs vehicle (limited proteolysis) (log2 ratio); higher = more trypsin-susceptible (destabilized)
# Details: ligand concentration: 20 uM; sample: mouse liver crude lysate; replicate design: treated separately
# UniProt Q80ZW0, sequence (Q80ZW0 whole entry): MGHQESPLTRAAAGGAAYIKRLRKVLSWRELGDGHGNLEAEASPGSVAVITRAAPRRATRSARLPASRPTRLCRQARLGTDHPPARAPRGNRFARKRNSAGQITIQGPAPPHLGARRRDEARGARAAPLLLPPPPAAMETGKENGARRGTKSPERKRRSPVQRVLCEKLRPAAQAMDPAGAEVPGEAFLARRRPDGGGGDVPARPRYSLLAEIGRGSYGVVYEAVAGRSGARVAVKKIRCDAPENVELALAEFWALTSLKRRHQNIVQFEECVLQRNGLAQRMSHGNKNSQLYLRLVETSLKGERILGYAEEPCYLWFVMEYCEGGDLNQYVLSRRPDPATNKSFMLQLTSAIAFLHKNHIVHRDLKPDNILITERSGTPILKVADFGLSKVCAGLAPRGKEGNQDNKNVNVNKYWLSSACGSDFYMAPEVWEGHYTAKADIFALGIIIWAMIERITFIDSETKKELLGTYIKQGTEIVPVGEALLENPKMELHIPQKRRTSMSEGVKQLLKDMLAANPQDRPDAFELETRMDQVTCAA
# UniProt Q99KH8, sequence (Q99KH8 whole entry): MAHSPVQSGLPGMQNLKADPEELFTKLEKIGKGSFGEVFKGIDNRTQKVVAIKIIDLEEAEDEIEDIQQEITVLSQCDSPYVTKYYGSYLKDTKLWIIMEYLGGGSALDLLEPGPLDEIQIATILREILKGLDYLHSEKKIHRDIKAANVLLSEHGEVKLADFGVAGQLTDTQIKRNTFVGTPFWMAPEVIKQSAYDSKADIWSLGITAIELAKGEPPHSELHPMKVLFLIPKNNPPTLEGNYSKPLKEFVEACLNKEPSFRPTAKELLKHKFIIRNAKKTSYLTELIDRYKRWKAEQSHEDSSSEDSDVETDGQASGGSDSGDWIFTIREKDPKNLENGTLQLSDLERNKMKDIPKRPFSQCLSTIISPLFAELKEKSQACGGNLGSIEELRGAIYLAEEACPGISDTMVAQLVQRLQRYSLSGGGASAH
# UniProt Q8CAQ8, sequence (Q8CAQ8 whole entry): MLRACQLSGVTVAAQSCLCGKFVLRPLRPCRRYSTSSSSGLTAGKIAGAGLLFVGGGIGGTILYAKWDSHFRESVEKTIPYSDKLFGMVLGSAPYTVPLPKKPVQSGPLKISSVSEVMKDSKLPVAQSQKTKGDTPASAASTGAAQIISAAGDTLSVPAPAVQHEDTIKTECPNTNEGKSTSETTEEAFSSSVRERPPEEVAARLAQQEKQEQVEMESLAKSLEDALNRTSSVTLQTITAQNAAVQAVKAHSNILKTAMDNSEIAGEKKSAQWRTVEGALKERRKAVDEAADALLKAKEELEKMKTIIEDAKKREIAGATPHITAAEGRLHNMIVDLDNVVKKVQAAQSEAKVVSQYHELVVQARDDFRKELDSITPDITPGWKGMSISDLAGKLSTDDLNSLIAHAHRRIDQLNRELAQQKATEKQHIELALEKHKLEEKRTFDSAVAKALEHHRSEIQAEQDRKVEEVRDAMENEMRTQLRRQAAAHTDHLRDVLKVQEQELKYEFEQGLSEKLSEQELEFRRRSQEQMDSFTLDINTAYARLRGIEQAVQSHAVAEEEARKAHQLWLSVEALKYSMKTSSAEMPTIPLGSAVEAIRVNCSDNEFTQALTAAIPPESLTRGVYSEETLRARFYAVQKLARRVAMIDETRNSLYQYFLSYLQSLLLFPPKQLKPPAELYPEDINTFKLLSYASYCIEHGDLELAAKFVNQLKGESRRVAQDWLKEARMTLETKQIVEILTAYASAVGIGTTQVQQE
# UniProt P47811, sequence (P47811 whole entry): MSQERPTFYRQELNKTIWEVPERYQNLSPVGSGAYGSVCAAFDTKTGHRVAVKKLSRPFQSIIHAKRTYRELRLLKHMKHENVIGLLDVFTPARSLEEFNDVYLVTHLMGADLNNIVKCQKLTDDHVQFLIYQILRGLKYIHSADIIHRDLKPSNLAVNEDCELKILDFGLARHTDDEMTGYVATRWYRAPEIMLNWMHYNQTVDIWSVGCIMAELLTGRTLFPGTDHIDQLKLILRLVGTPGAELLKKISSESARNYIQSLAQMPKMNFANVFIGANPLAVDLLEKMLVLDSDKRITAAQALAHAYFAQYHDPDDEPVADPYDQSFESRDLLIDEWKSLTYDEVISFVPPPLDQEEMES
# UniProt Q9EQ20, sequence (Q9EQ20 whole entry): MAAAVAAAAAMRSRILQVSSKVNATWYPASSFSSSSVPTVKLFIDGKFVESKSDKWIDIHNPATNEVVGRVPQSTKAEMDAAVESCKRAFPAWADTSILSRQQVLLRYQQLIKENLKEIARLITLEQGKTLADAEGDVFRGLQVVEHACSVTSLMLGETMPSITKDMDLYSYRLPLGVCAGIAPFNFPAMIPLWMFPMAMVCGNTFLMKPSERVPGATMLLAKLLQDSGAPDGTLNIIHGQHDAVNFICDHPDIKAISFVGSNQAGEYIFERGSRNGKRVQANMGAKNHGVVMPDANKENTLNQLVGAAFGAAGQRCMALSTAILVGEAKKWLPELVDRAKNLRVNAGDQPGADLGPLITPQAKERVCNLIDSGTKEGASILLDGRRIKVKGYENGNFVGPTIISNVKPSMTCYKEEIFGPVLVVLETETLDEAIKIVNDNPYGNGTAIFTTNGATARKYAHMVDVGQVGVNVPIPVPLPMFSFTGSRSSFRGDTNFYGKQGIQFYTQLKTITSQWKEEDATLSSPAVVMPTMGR
# UniProt Q64028, sequence (Q64028 whole entry): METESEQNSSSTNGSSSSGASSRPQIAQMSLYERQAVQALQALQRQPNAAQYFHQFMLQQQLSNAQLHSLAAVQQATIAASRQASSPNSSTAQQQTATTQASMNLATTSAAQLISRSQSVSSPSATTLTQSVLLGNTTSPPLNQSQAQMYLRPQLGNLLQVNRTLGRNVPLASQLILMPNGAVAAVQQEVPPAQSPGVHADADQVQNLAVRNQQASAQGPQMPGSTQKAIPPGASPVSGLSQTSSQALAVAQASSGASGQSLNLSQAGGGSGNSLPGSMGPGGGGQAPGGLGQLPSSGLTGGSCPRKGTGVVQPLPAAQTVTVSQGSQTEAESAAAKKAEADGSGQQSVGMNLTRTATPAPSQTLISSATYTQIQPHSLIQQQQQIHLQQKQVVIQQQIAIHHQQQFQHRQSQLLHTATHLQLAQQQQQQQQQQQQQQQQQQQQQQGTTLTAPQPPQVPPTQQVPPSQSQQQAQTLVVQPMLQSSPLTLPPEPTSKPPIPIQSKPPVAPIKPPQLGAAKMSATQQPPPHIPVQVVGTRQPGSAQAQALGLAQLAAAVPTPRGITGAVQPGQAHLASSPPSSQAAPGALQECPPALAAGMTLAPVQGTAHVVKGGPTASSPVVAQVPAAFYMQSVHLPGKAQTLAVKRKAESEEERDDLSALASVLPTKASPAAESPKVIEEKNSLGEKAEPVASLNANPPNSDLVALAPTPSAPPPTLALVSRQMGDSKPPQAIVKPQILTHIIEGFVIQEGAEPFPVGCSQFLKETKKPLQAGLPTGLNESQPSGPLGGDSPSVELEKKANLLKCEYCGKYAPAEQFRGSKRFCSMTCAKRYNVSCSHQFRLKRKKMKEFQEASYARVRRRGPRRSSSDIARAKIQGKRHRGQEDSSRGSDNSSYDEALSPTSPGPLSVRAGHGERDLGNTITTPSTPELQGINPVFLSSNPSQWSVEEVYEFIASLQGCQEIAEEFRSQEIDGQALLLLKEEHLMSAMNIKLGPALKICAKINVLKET
# UniProt P70697, sequence (P70697 whole entry): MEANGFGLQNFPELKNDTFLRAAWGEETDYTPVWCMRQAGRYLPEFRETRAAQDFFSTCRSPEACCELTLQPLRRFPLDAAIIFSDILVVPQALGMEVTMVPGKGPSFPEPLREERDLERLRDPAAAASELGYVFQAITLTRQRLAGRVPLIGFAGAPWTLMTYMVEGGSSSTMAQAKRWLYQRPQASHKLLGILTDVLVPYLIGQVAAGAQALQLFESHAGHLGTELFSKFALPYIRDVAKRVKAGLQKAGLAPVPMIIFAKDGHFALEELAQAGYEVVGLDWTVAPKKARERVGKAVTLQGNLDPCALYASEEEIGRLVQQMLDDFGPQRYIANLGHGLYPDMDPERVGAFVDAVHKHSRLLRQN
# UniProt P33622, sequence (P33622 whole entry): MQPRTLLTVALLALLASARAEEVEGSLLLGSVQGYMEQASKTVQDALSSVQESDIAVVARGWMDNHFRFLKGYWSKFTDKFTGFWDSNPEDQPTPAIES
# UniProt O70503, sequence (O70503 whole entry): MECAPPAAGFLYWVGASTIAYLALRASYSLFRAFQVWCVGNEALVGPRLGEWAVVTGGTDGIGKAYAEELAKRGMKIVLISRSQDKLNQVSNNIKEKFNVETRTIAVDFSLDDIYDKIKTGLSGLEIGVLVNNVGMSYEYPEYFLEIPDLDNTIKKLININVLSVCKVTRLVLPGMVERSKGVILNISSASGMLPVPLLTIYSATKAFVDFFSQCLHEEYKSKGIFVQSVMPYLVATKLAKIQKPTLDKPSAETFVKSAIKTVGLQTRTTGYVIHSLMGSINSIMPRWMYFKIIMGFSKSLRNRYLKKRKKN
# UniProt Q61694, sequence (Q61694 whole entry): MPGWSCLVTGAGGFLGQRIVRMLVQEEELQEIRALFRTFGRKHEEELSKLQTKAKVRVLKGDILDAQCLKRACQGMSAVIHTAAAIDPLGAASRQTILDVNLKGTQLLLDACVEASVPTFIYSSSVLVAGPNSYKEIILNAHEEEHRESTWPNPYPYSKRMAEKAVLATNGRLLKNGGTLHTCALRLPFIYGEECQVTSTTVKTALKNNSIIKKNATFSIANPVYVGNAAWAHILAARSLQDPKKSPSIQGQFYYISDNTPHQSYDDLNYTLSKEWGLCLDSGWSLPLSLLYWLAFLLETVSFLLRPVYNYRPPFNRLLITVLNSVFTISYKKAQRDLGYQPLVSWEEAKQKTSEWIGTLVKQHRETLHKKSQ
row,Target,log2 fold change
1,"UniProt Q8CAQ8 (peptide sequence: ATEKQHIELALEK, peptide start residue: 423)",-1.29
2,"UniProt Q9EQ20 (peptide sequence: YQQLIKENLKEIAR, peptide start residue: 108)",-0.315
3,"UniProt Q61694 (peptide sequence: EIILNAHEEEHR, peptide start residue: 136)",-0.448
4,"UniProt Q64028 (peptide sequence: PQIAQMSLYER, peptide start residue: 24)",0.725
5,"UniProt P47811 (peptide sequence: NYIQSLAQMPK, peptide start residue: 257)",0.32
6,"UniProt P33622 (peptide sequence: GWMDNHFR, peptide start residue: 61)",0.483
7,"UniProt Q99KH8 (peptide sequence: GEPPHSELHPMK, peptide start residue: 215)",-1.74
8,"UniProt O70503 (peptide sequence: IQKPTLDKPSAETFVK, peptide start residue: 242)",0.192
9,"UniProt Q80ZW0 (peptide sequence: YSLLAEIGR, peptide start residue: 207)",-0.855
10,"UniProt Q9QZ05 (peptide sequence: DLKPVNIFLDSDDHVK, peptide start residue: 846)",-1.48
11,"UniProt P70697 (peptide sequence: FALPYIR, peptide start residue: 232)",0.384
